Screens from PubChem.
ST2 inh: IL1RL1 inhibition. inhibition, % for hits at 17 µM. AID 1259354. 78,000 compounds, 2.3% hits. Q01638. AlphaLISA ST2-Fc/biotin-IL-33 interaction, 1 h; in the data active = inhibition above about 30%
Target sequence (Q01638 whole entry, looked up): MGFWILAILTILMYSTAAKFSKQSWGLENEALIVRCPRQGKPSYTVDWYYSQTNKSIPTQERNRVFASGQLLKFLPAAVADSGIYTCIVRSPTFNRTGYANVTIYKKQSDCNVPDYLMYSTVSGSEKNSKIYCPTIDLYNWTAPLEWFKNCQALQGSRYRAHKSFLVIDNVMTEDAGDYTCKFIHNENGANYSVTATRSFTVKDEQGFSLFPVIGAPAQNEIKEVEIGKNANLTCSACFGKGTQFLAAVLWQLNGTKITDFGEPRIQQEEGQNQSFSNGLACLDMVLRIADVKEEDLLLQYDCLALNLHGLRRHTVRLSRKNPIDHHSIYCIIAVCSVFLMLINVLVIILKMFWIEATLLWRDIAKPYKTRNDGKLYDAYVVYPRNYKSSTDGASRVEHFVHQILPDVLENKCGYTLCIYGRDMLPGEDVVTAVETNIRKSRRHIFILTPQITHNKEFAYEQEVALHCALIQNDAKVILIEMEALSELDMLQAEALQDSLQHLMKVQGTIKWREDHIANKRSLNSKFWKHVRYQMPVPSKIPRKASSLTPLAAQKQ
Numbers stand for hits; i = inactive. The sample as a whole holds a higher share of hits than the screen did.

SMILES | ST2 inh
O=C(O)CCN(CCC(=O)O)c1nnc(-c2ccccc2)o1 | i
COc1cccc(NC(=O)N[C@H]2C[C@@H](c3nc(-c4ccccc4)no3)N(C)C2)c1 | i
CCSc1nc(-c2ccc(OC)cc2)nc2c1c(=O)n(C)c(=O)n2C | i
CC(C)c1nc(CN(C)c2cc(N3CCOCC3)nc(N)n2)cs1 | i
Cn1c(=O)[nH]c(=O)c2c1nc(N1CCCCC1)n2Cc1ccc(Cl)cc1 | i
CCc1ccc(S(=O)(=O)N2CCN(c3cc(-c4cccc(C)c4)ncn3)CC2)cc1 | i
CC(=O)Oc1ccc2c(=O)c(-c3csc(-c4ccccc4)n3)coc2c1 | i
CC(C)C(NS(=O)(=O)c1cccs1)C(=O)NC1CCCCCC1 (stereo not drawn) | i
CCC1CCCCN1C(=O)c1nn2c(c1Cl)NC(c1ccco1)CC2C(F)(F)F (stereo not drawn) | i
COc1ccccc1-n1nc(CC(C)C)nc1CCn1c(C)cc(C)nc1=O | i
COc1ccc(OC)c(C2C(C(=O)Nc3ccc(C)cn3)=C(C)NC3=C2C(=O)CC(C)(C)C3)c1 (stereo not drawn) | i
COc1ccc(Nc2ccccc2C(=O)O)cc1 | 35.0%
CCn1ccnc1CN1CCCC(C(=O)Nc2ccc(-c3nc4ccccc4[nH]3)cc2)C1 (stereo not drawn) | i
COc1ccc(CNC(=O)C2CCCN2c2nnc(N3CCCC3=O)s2)c(OC)c1 (stereo not drawn) | i
O=C(Cc1ccccc1)Nc1cccc(C(=O)O)c1 | i
CS(=O)(=O)N1Cc2ccccc2CC1C(=O)Nc1ccccc1F (stereo not drawn) | i
CN(C)CC1(O)CCCN(C(=O)c2ccc(-n3cnnn3)cc2)CC1 (stereo not drawn) | i
COc1ccc([N+](=O)[O-])cc1NC(=O)c1ccc(C)c(Cl)c1 | i
Cc1csc(NC(=O)c2ccc(CN(C)CC(C)C)cc2)n1 | i
O=C(O)c1ccc(NC(=O)c2nccnc2C(=O)O)cc1 | i
CCN(CC)/C(=C\C(=O)c1ccc([N+](=O)[O-])cc1)c1ccccc1 | 31.0%
COc1ccc(-c2cc3cc(Br)ccc3oc2=O)cc1 | i
O=c1/c(=C\c2cccc([N+](=O)[O-])c2)sc2nc3ccccc3n12 | i
COc1ccc(CN2C[C@H](O)C[C@H]2c2nc(-c3ccc(F)cc3)no2)c(OC)c1OC | 47%
CC(C)(C)c1ccnc(N[C@H]2CO[C@H]3[C@@H]2OC[C@@H]3NC(=O)NC2CCCCC2)n1 | i
SMILES | ST2 inh
COc1cccc(C(=O)Nc2ccc(C)c(OCc3cc(=O)n4cccc(C)c4n3)c2)c1 | 31%
Cn1cc(C(c2ccc([N+](=O)[O-])o2)c2cn(C)c3ccccc23)c2ccccc21 | 41.0%
Cc1ccccc1Cn1c(NCc2ccccc2)nc2c1c(=O)n(C)c(=O)n2C | i
O=C(CSCCc1ccccn1)Nc1ccc(Br)cc1 | i
O=C(Nc1c(C(=O)O)oc2ccccc12)c1ccccc1 | i
O=C(O)c1cc2c3c(c1)C1C=CCC1C(c1cccc([N+](=O)[O-])c1)N3CC1CC=CC21 (stereo not drawn) | 40.0%
CCN(CC)CCn1ccnc1-c1ccc2onc(C)c2c1 | i
O=[N+]([O-])c1ccc(/C=C/c2ccc3ccccc3n2)o1 | 67%
O=[N+]([O-])c1ccc(CSc2nnc3c(n2)[nH]c2ccccc23)cc1 | i
CC(=O)N1CCC(Oc2ccc(Cl)cc2C(=O)NCCc2cnccn2)CC1 | i
O=[N+]([O-])c1ccc(C(=Nc2ccccc2)NO)cc1 | i
CC(C)NS(=O)(=O)c1cc(NC2CCCCC2)cc(C(=O)NC2Cc3ccccc3C2)c1 | 30%
CCCCOc1ccc(OC(=O)c2ccc(Br)o2)cc1 | i
Cc1ccc(Nc2cc(C)nc(Nc3ccc(NC(=O)CC(C)(C)C)cc3)n2)cc1 | i
COc1cccc(C2C3=C(CC(C)(C)CC3=O)Nc3nc(SCc4ccccc4)nn32)c1 (stereo not drawn) | i
CCCOc1ccc(C2Oc3ccc(Br)cc3C=C2[N+](=O)[O-])cc1OC (stereo not drawn) | 44.0%
Cc1ccc(C2=N/C(=C\c3ccco3)C(=O)O2)cc1[N+](=O)[O-] | i
CCOC(=O)N1CCN(C(=O)Nc2ccc3nc(C)c(C)nc3c2)CC1 | i
COc1cc(/C=C2\SC(c3ccc(C)cc3)=NC2=O)cc(OC)c1O | 80%
CC1(C)OC(=O)C(=CNc2ccc(C(=O)O)cc2)C(=O)O1 | i
COc1cc2ccccc2cc1C(=O)Nc1nc(-c2cc3ccccc3oc2=O)cs1 | i
CC1CCN(c2ncnc3ccccc23)CC1 | i
O=C1Nc2ccccc2C1=Nc1ccc(C(=O)O)cc1 | i
Cc1ccccc1-n1cnc2cc(NC(=O)c3ccccc3)ccc21 | i
CCOC(=O)C1(Cc2ccccc2Cl)CCN(C(=O)CCc2ccccc2)CC1 | i
SMILES | ST2 inh
CCCc1cc(C(=O)N2CCC3(CCCN(Cc4cccc(OC)c4OC)C3)C2)n(C)n1 (stereo not drawn) | i
COc1cccc(C(=O)Nc2cccc(OCc3cc(=O)n4ccc(C)cc4n3)c2)c1 | i
COc1ccc(/C=C2\SC(N3CCCCC3)=NC2=O)cc1OC | i
O=C(NCc1cnn2ccccc12)c1cccc(Cn2cccn2)c1 | i
Cc1cc(Nc2ccccc2)nc(Nc2ccc(NC(=O)c3ccccc3Cl)cc2)n1 | i
COc1ccc(C2SCCN2S(=O)(=O)c2cccc(C)c2)cc1[N+](=O)[O-] (stereo not drawn) | 31%
O=[N+]([O-])c1ccc(CSc2nc3ccccc3o2)cc1 | 35%
Cc1sc2ncnc(Nc3ccccc3Cl)c2c1C | i
O=C(NCCCN1CCOCC1)c1ccc2c(c1)N(Cc1ccc(F)cc1)C(=O)CS2 | i
CCN1CCN(C(=O)c2cccc(NC(=O)C3CCCC3)c2)C(C)C1=O (stereo not drawn) | i
CCc1ccc(CN2CCSCC2)cc1 | i
COc1ccc(-c2noc([C@@H]3C[C@H](NC(=O)CCC(=O)O)CN3C)n2)cc1 | 30%
Cc1cnc(C)c(N2CCOc3c(O)cc(-c4ccccc4C)cc3C2)n1 | i
O=C(Nc1cc(Cl)cc(Cl)c1)c1cnc2n(c1=O)CCS2 | i
COCCn1c(=O)[nH]c2cc(C(=O)NCCCN3CCCC3=O)ccc2c1=O | i
COc1ccccc1NC(=O)N1C[C@@H]2C[C@H](C1)c1ccc(-c3ccc(NC(C)=O)cc3)c(=O)n1C2 | i
COc1ccc2nc3oc(C(=O)N4CCN(c5ccc(F)cc5)CC4)cc3cc2c1 | i
CCOC(=O)COc1cccc2c1ccc1c3c(c(=O)oc12)CCCC3 | i
O=C(Nc1ccc(F)c(Cl)c1)c1cnc2n(c1=O)CCS2 | i
COc1ccc(NC(=O)CCCn2nc([N+](=O)[O-])cc2C)cc1OC | i
O=C(CN1C(=O)S/C(=C\c2ccccc2OCc2cccc(F)c2)C1=O)N1CCOCC1 | 30.0%
Cc1ccc(N(CC(=O)O)S(C)(=O)=O)cc1C | i
O=c1cc(-c2ccc(O)cc2)oc2c(C3OCC(O)C(O)C3O)c(O)c(C3OC(CO)C(O)C(O)C3O)c(O)c12 (stereo not drawn) | i
O=C(NCCSc1c[nH]c2ccccc12)c1ccc2ccccc2c1 | i
O=C(C1CCCN(S(=O)(=O)c2ccccc2)C1)N1CCCC(C(F)(F)F)C1 (stereo not drawn) | i
NS(=O)(=O)c1ccc(CCNC(=O)CCc2nnc3c(=O)n(-c4cccc(F)c4)ccn23)cc1 | i
O=S(=O)(c1ccccc1)c1nc(-c2ccccc2F)oc1N1CCCCC1 | 32%
COc1ccc(OC)c(-c2ncnn2-c2sc3c(c2C#N)CCCCC3)c1 | 34%
COc1ccc2c(C)nc(N3CCCC(C(=O)NCc4ccccc4)C3)nc2c1 (stereo not drawn) | i
